PubChem BioAssay (Tox21)
Inconclusive results are not listed. Activity calls are given as the source filed them. Unless noted, calls come from the whole dose curve.

Legend:
[1] = Nuclear factor erythroid 2-related factor 2/antioxidant responsive element (Nrf2/ARE) small molecule agonists: qHTS cell viability counter screen in human keratinocytes (AID 1919968; active = well fitted curve in the direction sought with a large enough effect in the repeat runs; an effect the other way counts as inactive or inconclusive; note: nearly all actives have a fitted effect of over 55% in size)
Procedure, shortened: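 KeratinoSens cells (HaCaT keratinocytes stably carrying an ARE-luciferase reporter) were seeded at 1,500 cells/well and rested 5 h at 37 C/5% CO2. They were then exposed to compounds in DMSO for 23 h. Viability was read by CellTiter-Fluor fluorescence after 1 h.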

[2] = Nuclear factor erythroid 2-related factor 2/antioxidant responsive element (Nrf2/ARE) small molecule agonists: luciferase reporter gene qHTS assay in human keratinocytes (AID 1919969); note: nearly all actives have a fitted effect of over 35% in size
[3] = molecular target: Gonadotropin-releasing hormone receptor (Homo sapiens) (UniProt P30968); test: Human gonadotropin-releasing hormone receptor (GnRHR) small molecule agonists, calcium flux assay in GnRHR-HEK293 cells (AID 1920063); note: nearly all actives have a fitted effect of over 35% in size
Sequence of Gonadotropin-releasing hormone receptor (Homo sapiens) (P30968 whole entry, looked up): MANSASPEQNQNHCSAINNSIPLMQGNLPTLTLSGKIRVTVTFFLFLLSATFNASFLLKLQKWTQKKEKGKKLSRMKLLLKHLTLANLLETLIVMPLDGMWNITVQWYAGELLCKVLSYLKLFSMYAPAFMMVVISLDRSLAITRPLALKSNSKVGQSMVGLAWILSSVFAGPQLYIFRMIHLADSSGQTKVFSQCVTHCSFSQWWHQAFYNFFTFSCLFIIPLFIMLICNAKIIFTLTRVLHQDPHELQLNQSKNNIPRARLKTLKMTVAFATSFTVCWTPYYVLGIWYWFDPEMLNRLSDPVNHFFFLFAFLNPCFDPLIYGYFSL
Procedure, shortened: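 HEK293 cells stably expressing human GnRHR were plated 18 h at 37 °C, loaded with calcium dye 1 h at 37 °C, then given compound in agonist mode; fluorescence (Ex/Em 480/540) read kinetically for 3 min at 1 s intervals.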

[4] = molecular target: KiSS-1 receptor (Homo sapiens) (UniProt Q969F8); test: Human kisspeptin (KISS1R) small molecule agonists, calcium flux assay in KISS1R-HEK293 cells (AID 1920064; active = well fitted curve in the direction sought with a large enough effect in the repeat runs; an effect the other way counts as inactive or inconclusive)
Sequence of KiSS-1 receptor (Homo sapiens) (Q969F8 whole entry, looked up): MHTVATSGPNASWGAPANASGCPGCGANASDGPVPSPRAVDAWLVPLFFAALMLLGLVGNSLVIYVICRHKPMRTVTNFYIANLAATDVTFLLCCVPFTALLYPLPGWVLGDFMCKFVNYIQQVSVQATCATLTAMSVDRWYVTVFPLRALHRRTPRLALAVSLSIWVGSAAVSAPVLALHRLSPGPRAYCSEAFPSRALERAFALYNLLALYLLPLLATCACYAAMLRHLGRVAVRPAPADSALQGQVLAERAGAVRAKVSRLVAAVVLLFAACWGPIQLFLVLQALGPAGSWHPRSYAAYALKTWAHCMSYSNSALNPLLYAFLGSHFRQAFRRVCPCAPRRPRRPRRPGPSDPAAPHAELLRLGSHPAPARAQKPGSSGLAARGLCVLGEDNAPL
Procedure, shortened: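 HEK293 cells stably expressing human KISS1R were plated 18 h at 37 °C, loaded with calcium dye for 1 h at 37 °C, then given compound by pin tool. Fluorescence (Ex/Em 480/540) was read kinetically for 3 min.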

[5] = G protein-coupled receptor (GPCR) small molecule agonists, calcium flux assay: HEK293 wild type cell line counter screen (AID 1920065)
Procedure, shortened: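 Cells were plated and cultured 18 h at 37 C/5% CO2, then loaded with calcium dye for 1 h at 37 C. Compounds in DMSO were pin-transferred in agonist mode, and fluorescence (Ex/Em 480/540) was read kinetically for 3 min at 1 s intervals.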

[6] = p53 small molecule agonists, cell-based qHTS assay with rat liver microsomes (AID 1963578)
Procedure, shortened: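 Read-out is beta-lactamase reporter fluorescence (LiveBLAzer, 2 h, room temperature, dark) in p53RE-bla cells treated 16 h at 37 C with compound, rat liver microsomes and NADPH, both 0.5 mg/mL final.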

[7] = p53 small molecule agonists, cell-based qHTS assay with human liver microsomes: qHTS cell viability counter screen (AID 1963579); note: nearly all actives have a fitted effect of over 45% in size
Procedure, shortened: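 Cells carrying the p53 response-element beta-lactamase reporter are treated for 16 h at 37 C with test compounds in the presence of human liver microsomes and NADPH (both 0.5 mg/mL final); ATP-based CellTiter-Glo luminescence then reports viability.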

[8] = p53 small molecule agonists, cell-based qHTS assay with rat liver microsomes: qHTS cell viability counter screen (AID 1963580); note: nearly all actives have a fitted effect of over 45% in size
Procedure, shortened: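 Viability is assessed in parallel with the p53 reporter read: HCT-116 p53RE-bla cells receive compounds plus rat microsomes and NADPH (0.5 mg/mL final apiece), incubate 16 h at 37 C, and then CellTiter-Glo luminescence is recorded.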

[9] = p53 small molecule agonists, cell-based qHTS assay: qHTS cell viability counter screen (AID 1963581); note: nearly all actives have a fitted effect of over 45% in size
Procedure, shortened: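 p53RE-bla HCT-116 cells were exposed to compounds for 16 h at 37 C; after the beta-lactamase FRET read in the same wells, CellTiter-Glo was added and luminescence (intracellular ATP) read after 30 min at room temperature.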

[10] = p53 small molecule agonists, cell-based qHTS assay (AID 1963582; active = well fitted activation curve with a large enough effect in the signal ratio in the repeat runs, not every such curve was filed as active; the % refers to the signal ratio)
Procedure, shortened: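 p53RE-bla beta-lactamase reporter cells rested 5 h at 37 C/5% CO2, then received compounds in DMSO by pin transfer and were incubated 16 h at 37 C. LiveBLAzer B/G FRET substrate was loaded for 2 h at room temperature before fluorescence reading.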

[11] = molecular target: 5-hydroxytryptamine receptor 2A (Homo sapiens) (UniProt P28223); test: 5-hydroxytryptamine receptor 2A (HTR2A) small molecule antagonists, cell-based qHTS assay (AID 1963586); note: nearly all actives have a fitted effect of over 45% in size
Sequence of 5-hydroxytryptamine receptor 2A (Homo sapiens) (P28223 whole entry, looked up): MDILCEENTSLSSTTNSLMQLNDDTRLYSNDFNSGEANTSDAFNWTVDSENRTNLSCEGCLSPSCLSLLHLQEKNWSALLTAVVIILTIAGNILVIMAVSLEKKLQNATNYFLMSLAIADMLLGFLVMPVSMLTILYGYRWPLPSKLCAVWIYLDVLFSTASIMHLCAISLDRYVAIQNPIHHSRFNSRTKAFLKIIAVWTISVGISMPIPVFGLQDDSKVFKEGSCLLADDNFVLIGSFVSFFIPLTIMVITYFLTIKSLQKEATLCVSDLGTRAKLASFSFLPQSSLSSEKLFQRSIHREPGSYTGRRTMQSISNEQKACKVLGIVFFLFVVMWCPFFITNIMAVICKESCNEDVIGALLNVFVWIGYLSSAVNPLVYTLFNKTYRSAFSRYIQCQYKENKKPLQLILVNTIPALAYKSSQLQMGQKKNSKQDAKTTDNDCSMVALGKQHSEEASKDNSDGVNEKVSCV
Procedure, shortened: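 Antagonist-mode intracellular calcium assay: DOI (4 nM) added after 5 min compound pre-incubation at room temperature to dye-loaded HTR2A-CHO cells. Fluorescence followed for 3 min, sampled every second.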

[12] = molecular target: 5-hydroxytryptamine receptor 2A (Homo sapiens) (UniProt P28223); test: 5-hydroxytryptamine receptor 2A (HTR2A) small molecule agonists, cell-based qHTS assay (AID 1963587); note: nearly all actives have a fitted effect of over 30% in size
Procedure, shortened: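 CHO cells stably expressing human HTR2A, plated 18 h, loaded with calcium dye 1 h at 37 C. Agonist mode: compounds added and intracellular calcium fluorescence recorded kinetically for 2 min at 1 sec intervals.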

[13] = molecular target: Muscarinic acetylcholine receptor M1 (Homo sapiens) (UniProt P11229); test: Cholinergic receptor muscarinic 1 (CHRM1) small molecule antagonists, cell-based qHTS assay (AID 1963588); note: nearly all actives have a fitted effect of over 40% in size
Sequence of Muscarinic acetylcholine receptor M1 (Homo sapiens) (P11229 whole entry, looked up): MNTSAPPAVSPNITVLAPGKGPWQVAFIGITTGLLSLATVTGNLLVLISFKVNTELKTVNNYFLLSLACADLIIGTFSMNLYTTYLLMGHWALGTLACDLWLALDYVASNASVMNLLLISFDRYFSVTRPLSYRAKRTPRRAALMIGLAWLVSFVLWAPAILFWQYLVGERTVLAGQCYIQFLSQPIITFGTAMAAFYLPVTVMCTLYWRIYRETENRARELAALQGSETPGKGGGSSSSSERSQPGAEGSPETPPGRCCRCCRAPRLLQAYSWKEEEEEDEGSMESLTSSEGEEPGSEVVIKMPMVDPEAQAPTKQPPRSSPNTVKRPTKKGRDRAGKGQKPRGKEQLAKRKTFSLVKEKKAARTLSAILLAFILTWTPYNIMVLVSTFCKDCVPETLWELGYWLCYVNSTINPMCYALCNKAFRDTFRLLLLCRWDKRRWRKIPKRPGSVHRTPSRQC
Procedure, shortened: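 CHRM1-CHO calcium-flux assay, antagonist mode. Cells were seeded 18 h, dye-loaded 1 h at 37 C and given compound for 5 min at RT, then acetylcholine was added at 50nM. FDSS fluorescence was read 3 min; 15 concentrations, three runs.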

[14] = molecular target: Muscarinic acetylcholine receptor M1 (Homo sapiens) (UniProt P11229); test: Cholinergic receptor muscarinic 1 (CHRM1) small molecule agonists, cell-based qHTS assay (AID 1963589); note: nearly all actives have a fitted effect of over 35% in size
Procedure, shortened: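 CHO cells stably expressing human CHRM1, seeded 18 h at 37 C/5% CO2, dye-loaded 1 h at 37 C, then given compound in agonist mode; intracellular calcium fluorescence read kinetically at 1 s intervals. Fifteen concentrations, three independent runs.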

[15] = cAMP Responsive Elements (CRE) small molecule agonists, cell-based qHTS assay (AID 1963590)
Procedure, shortened: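 CRE-bla HEK 293T cells in DMEM with 10% dialyzed FBS, NEAA, pyruvate and 25 mM HEPES were plated 18 h at 37 C/5% CO2, then exposed to compounds in DMSO for 3 h before LiveBLAzer B/G FRET substrate addition.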

[16] = cAMP Responsive Elements (CRE) small molecule antagonists, cell-based qHTS assay (AID 1963591; active = well fitted inhibition curve with a large enough effect in the signal ratio in the repeat runs, not every such curve was filed as active; the % refers to the signal ratio)
Procedure, shortened: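 CRE-bla HEK293T cells were plated 18 h at 37 °C/5% CO2, pinned with compound in DMSO, then stimulated with NKH477 at 0.25 uM final for 3 h. LiveBLAzer B/G FRET substrate was added and plates incubated 2 h at room temperature.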

[17] = molecular target: Beta-2 adrenergic receptor (Homo sapiens) (UniProt P07550); test: Adrenergic beta2 receptor (ADRB2) small molecule antagonists, cell-based qHTS assay (AID 1963592); note: series mostly up to about 92 µM; nearly all actives have a fitted effect of over 50% in size
Sequence of Beta-2 adrenergic receptor (Homo sapiens) (P07550 whole entry, looked up): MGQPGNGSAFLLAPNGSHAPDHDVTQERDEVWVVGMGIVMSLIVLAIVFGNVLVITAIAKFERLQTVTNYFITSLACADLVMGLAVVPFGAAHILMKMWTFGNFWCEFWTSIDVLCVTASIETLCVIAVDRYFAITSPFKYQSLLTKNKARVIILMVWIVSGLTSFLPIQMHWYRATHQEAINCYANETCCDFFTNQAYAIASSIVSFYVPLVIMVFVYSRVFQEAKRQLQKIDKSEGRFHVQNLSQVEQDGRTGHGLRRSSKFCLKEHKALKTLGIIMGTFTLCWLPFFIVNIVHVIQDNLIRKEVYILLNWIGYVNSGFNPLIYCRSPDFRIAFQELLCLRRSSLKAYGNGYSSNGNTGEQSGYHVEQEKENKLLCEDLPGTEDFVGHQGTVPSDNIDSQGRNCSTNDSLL
Procedure, shortened: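 Cells (CHO, stable ADRB2 overexpression) incubated 18-20hr at 37C; compounds added from DMSO; agonist mix (1nM isoproterenol, 100uM IBMX, 25uM Ro-20-1724) added; 0.5hr RT; d2-cAMP and anti-cAMP-cryptate added; 1hr RT; 665/615 nm read.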

[18] = molecular target: Beta-2 adrenergic receptor (Homo sapiens) (UniProt P07550); test: Adrenergic beta2 receptor (ADRB2) small molecule agonists, cell-based qHTS assay (AID 1963593);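 note: CHO cells stably overexpressing human ADRB2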
Procedure, shortened: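 CHO cells stably over-expressing ADRB2 were plated overnight at 37C, then dosed with compounds plus a stimulation mix containing 100uM IBMX and 25uM Ro-20-1724 for 0.5hr at room temperature. cAMP was measured by HTRF competition, 1hr.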

[19] = molecular target: D(2) dopamine receptor (Homo sapiens) (UniProt P14416); test: Dopamine D2 receptor (DRD2) small molecule agonists, cell-based qHTS assay (AID 1963594); note: nearly all actives have a fitted effect of over 35% in size
Sequence of D(2) dopamine receptor (Homo sapiens) (P14416 whole entry, looked up): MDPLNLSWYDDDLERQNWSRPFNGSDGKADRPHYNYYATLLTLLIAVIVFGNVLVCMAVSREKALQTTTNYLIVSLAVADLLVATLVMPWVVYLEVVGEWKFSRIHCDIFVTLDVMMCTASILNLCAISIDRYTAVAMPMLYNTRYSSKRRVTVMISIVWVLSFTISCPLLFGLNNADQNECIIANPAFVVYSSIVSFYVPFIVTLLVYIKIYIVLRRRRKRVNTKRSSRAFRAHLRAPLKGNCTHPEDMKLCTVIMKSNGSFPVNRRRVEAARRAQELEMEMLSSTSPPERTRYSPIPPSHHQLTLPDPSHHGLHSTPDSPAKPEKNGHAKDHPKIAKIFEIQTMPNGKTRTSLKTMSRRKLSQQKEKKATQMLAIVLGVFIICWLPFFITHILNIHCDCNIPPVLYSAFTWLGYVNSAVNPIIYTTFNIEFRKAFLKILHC
Procedure, shortened: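 HEK293 cells stably expressing human DRD2, pre-treated with PDE inhibitor Ro20-1724 (0.1 mM final) and compound 10 min at room temperature, then stimulated with NKH477 (200nM […]) for 30 min. cAMP read by HTRF (665/620 nm).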

[20] = molecular target: D(2) dopamine receptor (Homo sapiens) (UniProt P14416); test: Dopamine D2 receptor (DRD2) small molecule antagonists, cell-based qHTS assay (AID 1963595; active = well fitted inhibition curve with a large enough effect in the signal ratio in the repeat runs, with a control signal flat; the % refers to the signal ratio)
Procedure, shortened: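 Antagonism was scored as restored cAMP in HEK293-DRD2 cells. These cells were stimulated with 200 nM NKH477 and 12 nM quinpirole for 30 min at room temperature, in the presence of 0.1 mM Ro20-1724.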

Measured: Potency

CC(C)c1ccccc1O
inactive: all assays above

CCCCCCS
not listed: [6] | [7] | [11]
inactive: all other assays above

O=C(C(=O)c1ccco1)c1ccco1
not listed: [18] | [20]
inactive: all other assays above

CCCCC(CC)COCCO (configuration not stated)
not listed: [16] | [17] | [20]
inactive: all other assays above

CO[C@H]1C=CO[C@@]2(C)Oc3c(C)c(O)c4c(O)c(c(/C=N/N5CCN(C)CC5)c(O)c4c3C2=O)NC(=O)/C(C)=C\C=C[C@H](C)[C@H](O)[C@@H](C)[C@@H](O)[C@@H](C)[C@H](OC(C)=O)[C@@H]1C
inactive: [1] | [2] | [3] | [4] | [5] | [6] | [7] | [8] | [9]

CCC(=O)c1ccc(O)cc1
inactive: all assays above

O=c1n(CCO)c(=O)n(CCO)c(=O)n1CCO
not listed: [6] | [7] | [20]
inactive: all other assays above

C1CSCCS1
not listed: [17]
inactive: all other assays above
